Out of some 320,000 compounds screened, about 3,300 (1%) were called active.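 Rule for the calls: active = every valid replicate shows activation above 250% relative to neutral control wells; inactive = the rest, any valid replicate at or below 250%.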 The entries come from a sample that favours actives as a whole.
test: yeast Mot1-301 growth rescue at high temperature, primary screen, SUMOylation pathway inhibitor project, S. cerevisiae, ATP luminescence, 38.5C (AID 2716);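 note: OY570 slx delta 5 strain wells were the positive control but not used for scaling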; details: S. cerevisiae Mot1-301 growth rescue, at 18.8 µM, stronger effect = higher value, percent above DMSO median, 100 means doubled

Growth rescue, inactive:
Cc1nc2sc(C(c3ccco3)N3CCC4(CC3)OCCO4)c(O)n2n1 (stereo not given) -10%
CC1CCCN(Cc2nc3c(c(=O)n(C)c(=O)n3C)n2CC(=O)c2ccccc2)C1 (stereo not given) -2.98%
O=C(COc1ccccc1[N+](=O)[O-])N/N=C/c1ccc[nH]1 -23.4%
CCOc1ccc(N(CC(=O)NCCOc2ccccc2OC)S(=O)(=O)c2ccccc2)cc1 0.484%
CCOc1ccc(CCNC(=O)COC(=O)CCS(=O)(=O)c2ccc(C)cc2)cc1OCC -6.14%
CCN(CC)CCNCc1ccc(OCc2ccc(Cl)nc2)c(OC)c1 -8.12%
Cc1ccc(OCCC(=O)Nc2ccc(S(=O)(=O)Nc3nccs3)cc2)cc1 -18.7%
CC(C)C[C@H](NC(=O)Nc1cccc(C(F)(F)F)c1)C(=O)O -3.86%
O=C(NCc1ccc(Cl)cc1)C(=O)NCC1CCCN1S(=O)(=O)c1cccs1 (stereo not given) -0.245%
CCOC(=O)C1CCN(C(=O)Cn2nc(C)c3c(C)n(-c4ccccc4)nc3c2=O)CC1 34.9%
COC(=O)c1cc(NC2c3ccccc3C(=O)N2c2ccc(Cl)cn2)cc(C(=O)OC)c1 (stereo not given) -1.41%
C[C@H](CO)N1C[C@H](C)[C@H](CN(C)CC2CC2)Oc2ccc(NC(=O)CCN3CCOCC3)cc2C1=O -13.9%
S=C(Nc1cccc(Cl)c1)Nc1ccc2c(c1)OCCO2 -16%
COC(=O)CCSc1nccn1Cc1ccccc1 -6.82%
CC(=O)N(c1ccc2oc(=O)sc2c1)S(=O)(=O)c1ccc(C)cc1 1.25%
COc1ccc(C(C)=O)cc1CN1C(=O)NC2(CCCCC2C)C1=O (stereo not given) 115%
CSc1ncnc2sc(C)c(C)c12 -17.7%
Cc1ccc(OCC(=O)NC(C)c2ccccc2)cc1C (stereo not given) -6.93%
COc1ccc(NC(=O)C2=CC(c3ccc(OC)c(OC)c3)=NS(=O)(=O)N2C)cc1 12.2%
Cc1ccccc1N1CCN(CC(=O)NCc2ccc(Cl)cc2)CC1 22%
O=C(CNC(=O)c1ccco1)NNC(=O)c1ccc(Br)cc1 19.3%

Growth rescue, active:
Cc1cccc(N(C(=O)c2ccc(CN3CCOCC3)o2)C(C(=O)NC2CCCCC2)c2ccc(F)cc2)c1 (stereo not given) 647%
Cc1ccc(OCC(=O)Oc2ccccc2[N+](=O)[O-])cc1 330%
Cc1cccc(N(C)C(=O)c2cc3c(=O)[nH]c4ccc(C)cc4c3s2)c1 675%
Cc1sc2nc(CSCC(=O)NC3CCCCC3)[nH]c(=O)c2c1C 345%

Reference: PubChem BioAssay AID2716 (Broad Institute, 2010)
